PubChem BioAssay (NCATS)
Where “and” joins values, the source holds several entries; their conditions need not be identical. Equal entries are not always repeated. A number with no mark means an inactive call. Unless noted, calls come from the whole dose curve; as a rule, active = well fitted curve in the direction sought with a large enough effect; inconclusive = small, poorly fitted or top-dose-only effect, or another doubt; inactive = no such curve, though single readings can be large; an effect the other way counts as inactive or inconclusive. Records with an inconclusive call do not appear.

Tested on: not listed separately
Test: qHTS Assay for Identification of Small Molecule Agonists for Hypoxia Response Element Signaling Pathway (AID 914; active = well fitted activation curve with a large enough effect in the signal ratio, with a control signal flat, not every such curve was filed as active; the % refers to the signal ratio; note: % of control where 0% means no effect)
Settings: ME-180 (cervical carcinoma) HRE-bla reporter, beta-lactamase ratio, CoCl2, 17 h; stronger effect = higher value
Method in brief: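 Cells were plated overnight, pin-dosed with compound in a titration series, co-stimulated with EC50 CoCl2 and incubated 17 hours at 37 degrees Celsius. CCF4 substrate was then loaded, and AC50 values came from the 460nm/530nm ratio.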

Row | Structure (SMILES) | activation
1 | CC(C)=CCC/C(C)=C/CO/N=C1/C[C@@H](O)[C@@H](O)[C@@H]2[C@@H]3C(=O)N(c4cccc(Oc5ccccc5)c4)C(=O)[C@H]3CC[C@@H]12 | 6.84%
2 | CO[C@H]1COC(=O)[C@H](C)COC(=O)[C@H](C)NC(=O)C/C=C\[C@H]1C | 5.98%
3 | c1ccc([C@H]2NCCc3c2[nH]c2ccccc32)cc1 | -22.5%
4 | CC(C)CO/N=C1/C[C@@H](O)[C@@H](O)[C@@H]2[C@@H]3C(=O)N(C4CCCCC4)C(=O)[C@H]3CC[C@@H]12 | -7.25%
5 | COC(=O)C/C=C\[C@@H](C)[C@@H]1C=C[C@H](OC(C)=O)[C@H](COC(C)=O)O1 | 1.52%
6 | CCN1C(=O)[C@H]2[C@@H]3[C@H](O)[C@H](O)CC(=O)[C@H]3CC[C@H]2C1=O | -3.64% and -8.67%

Tested on: not listed separately
Test: Confirmation and Secondary Assay for Modulators of Hemoglobin Beta Chain Splicing at IVS2 705 locus (AID 930);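 note: HeLa cells stably expressing the EGFP-705 splicing reporter; GFP fluorescence per well restored by corrected splicing of the IVS2-705 intron in EGFP; % of control where 0% means no effect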
Settings: HeLa EGFP-705 splicing reporter, GFP fluorescence, 48 h; series mostly up to 46.1 µM; activation: at the top concentration
Method in brief: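 Splice-correction reporter: EGFP cDNA split by beta-globin intron 2 bearing the 705 mutation, stably in HeLa. Compound incubation 2 days, 37C; fluorescent objects 5-250 µm summed per well.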

Row | Structure (SMILES) | activation
7 | CN1C2CC(OC(=O)C(CO)c3ccccc3)C[C@@H]1[C@H]1OC21 (some centres undefined) | -1.98%
8 | COC(=O)C1C(O)CC[C@H]2CN3CCc4c([nH]c5ccccc45)C3C[C@H]12 (some centres undefined) | 2.03% [at 38.3 µM]
9 | COc1cc2c(cc1OC)C1C(=O)c3c(cc4c(c3O)C=CC(C)(C)O4)OC1CO2 (centres undefined) | 0.18% [at 38.3 µM]

Molecular target: Alpha-galactosidase A (Homo sapiens) (UniProt P06280)
Sequence (P06280 whole entry, looked up): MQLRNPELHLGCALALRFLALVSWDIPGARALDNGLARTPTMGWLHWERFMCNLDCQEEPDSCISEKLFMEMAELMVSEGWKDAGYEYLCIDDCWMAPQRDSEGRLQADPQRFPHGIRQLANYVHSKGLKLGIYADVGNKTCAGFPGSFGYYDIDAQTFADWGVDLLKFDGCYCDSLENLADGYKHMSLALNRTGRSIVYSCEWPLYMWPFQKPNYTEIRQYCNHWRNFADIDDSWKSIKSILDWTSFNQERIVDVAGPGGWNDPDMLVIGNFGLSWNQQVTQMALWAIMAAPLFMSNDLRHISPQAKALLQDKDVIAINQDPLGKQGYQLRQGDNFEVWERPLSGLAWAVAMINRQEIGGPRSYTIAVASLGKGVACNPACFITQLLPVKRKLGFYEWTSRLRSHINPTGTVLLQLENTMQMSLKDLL
Test: Counterscreen for Glucocerebrosidase Inhibitors: qHTS Assay for Human alpha-Galactosidase at pH 4.5 (AID 992); note: 0% is about no effect
Settings: purified enzyme, fluorogenic substrate; series mostly up to 76.9 µM; activity change, negative = inhibition: at the top concentration
Method in brief: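 Concentration-response curves (0.7 nM to 77 uM final) were modeled with the Hill equation to give AC50. Reactions: 2 nM enzyme, 80 uM fluorogenic alpha-galactoside, pH 4.5 citric acid buffer, 20 min, room temperature.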

Row | Structure (SMILES) | activity change, negative = inhibition [%]
10 | CCc1nnc(NC(=O)c2ccc(NS(=O)(=O)c3ccccc3)cc2)s1 | 4.33
11 | Cc1cc(N2CCOCC2)nc2ccc(NC(=O)C3CCCCC3)cc12 | -18
12 | COc1ccc(Cl)cc1Nc1nc(NCCO)nc(N2CCCC2)n1 | 1.33
13 | CCCCCCCCCN1C[C@H](O)[C@@H](O)[C@H](O)[C@H]1CO | 10
14 | CC(C)(C)Oc1ccccc1Nc1nc(NCCO)nc(N2CCCC2)n1 | -3

Molecular target: alpha-glucosidase (Oryza sativa, rice) (UniProt Q653V4)
Test: Counterscreen for Glucocerebrosidase Inhibitors: qHTS Assay for Rice alpha-Glucosidase at pH 5.0 (AID 997);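 note: 0% = full activity with enzyme and -100% = basal without enzyme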
Settings: rice alpha-glucosidase enzyme activity; series mostly up to 76.9 µM; activity change, negative = inhibition: at the top concentration
Method in brief: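 Rice alpha-glucosidase (4 nM final) with 400 uM 4-methylumbelliferyl-alpha-D-glucopyranoside in citrate buffer pH 5.0, 20 min at room temperature, stopped at pH 10; fluorescence 365/440 nm, compounds 0.7 nM–77 uM, AC50 from Hill fits.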

Row | Structure (SMILES) | activity change, negative = inhibition [%]
15 | CCc1nnc(NC(=O)c2ccc(NS(=O)(=O)c3ccccc3)cc2)s1 | -12
16 | Cc1cc(N2CCOCC2)nc2ccc(NC(=O)C3CCCCC3)cc12 | 22.3
17 | COc1ccc(Cl)cc1Nc1nc(NCCO)nc(N2CCCC2)n1 | -9.33
18 | CCCCCCCCCN1C[C@H](O)[C@@H](O)[C@H](O)[C@H]1CO | -99.3
19 | CC(C)(C)Oc1ccccc1Nc1nc(NCCO)nc(N2CCCC2)n1 | -2.5
